KCNQ2 inh – inhibitors of rat KCNQ2 potassium channel. O88943. CHO-K1 KCNQ2, FluxOR thallium flux, 20 min; active compounds read low. B-score at 10 µM. hit rate 1.1% among 310,000;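 active = fluorescence ratio B-score at most minus 3 library SDs, with starting brightness B-score within 2 library SDs, cut at about -5.5 in these data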
KCNQ2 enhance – enhances the rat KCNQ2 potassium channel; B-score at 10 µM; hit rate 0.54% among 310,000; AID 2239; O88943; CHO-K1 KCNQ2, FluxOR thallium flux fluorescence; active compounds read high;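 active = fluorescence ratio B-score at least 3 SD of library B-scores, with initial fluorescence B-score within 3 of them, cut at about 5.3 in these data; same plate scores as AID 2156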;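 also: B-score of peak minus minimum over baseline fluorescence ratio after K+ and Tl+ stimulus; positive B-score means potentiation of KCNQ2 with more thallium influx and brighter signal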
Kir21 conf inh – confirmation of mouse Kir2.1 potassium channel inhibitors; AID 2032; shares compounds with KCNQ2 enhance; Kir2.1-expressing cells, FluxOR thallium flux fluorescence; active compounds read low; hit rate 41% among 2,300; Tl flux remaining, % of negative control (active compounds read low), % at 10 µM;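 active = Primary-screen hit whose thallium flux fell at least 3 control SD below untreated wells in both duplicates, with normal baseline fluorescence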;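 also: 0% = blank wells without stimulus and 100% = stimulated no-compound controls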
Target sequence (P35561 whole entry, looked up): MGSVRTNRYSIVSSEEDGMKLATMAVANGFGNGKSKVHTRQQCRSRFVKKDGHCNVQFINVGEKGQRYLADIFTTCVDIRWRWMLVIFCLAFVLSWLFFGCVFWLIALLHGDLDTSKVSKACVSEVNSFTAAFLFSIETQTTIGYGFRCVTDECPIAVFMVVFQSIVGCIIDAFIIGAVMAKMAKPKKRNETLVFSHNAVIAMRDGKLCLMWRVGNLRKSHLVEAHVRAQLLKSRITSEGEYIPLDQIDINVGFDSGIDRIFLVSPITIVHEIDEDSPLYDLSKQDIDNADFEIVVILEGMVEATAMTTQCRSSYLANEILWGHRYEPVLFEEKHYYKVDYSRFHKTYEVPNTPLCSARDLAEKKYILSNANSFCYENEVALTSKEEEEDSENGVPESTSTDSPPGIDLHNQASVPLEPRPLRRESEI
HEK293 Tl flux – parental HEK293 activity in Kir2.1 inhibitor counter-screen; FluxOR signal as % of negative control (100 = no effect), % at 10 µM; parental HEK293 cells, FluxOR thallium flux fluorescence; 0% = unstimulated blank wells; shares compounds with KCNQ2 enhance; hit rate 19% among 2,300;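 active = dye signal at least 3 control SD above or below untreated wells in both duplicates, raw fluorescence within 3, either direction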;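 also: percent is based on the flux ratio of peak minus minimum fluorescence over baseline F0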
CHO-K1 ctr – parental CHO-K1 activity in KCNQ2 potentiator counter-screen; activity increase over 3SD of controls, % at 10 µM; parental CHO-K1 cells, FluxOR thallium flux fluorescence; zero = vehicle mean+3SD, 100% = vehicle-minus-blank window; hit rate 43% among 1,200; AID 2282; shares compounds with KCNQ2 enhance;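 active = signal rise of at least 3 SD above the untreated control mean, in both duplicate wells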;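 also: counter screen of KCNQ2 potentiator hits so any rise reflects channel-independent effects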
KCNQ1 sel pot – human KCNQ1 counter-target activity of KCNQ2 potentiators. shares compounds with KCNQ2 enhance. AID 2283. hit rate 28% among 1,200. activation over 3SD threshold, % at 10 µM. CHO KCNQ1 stable, FluxOR thallium flux fluorescence; beyond 3SD, as % of vehicle-control signal;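 active = fluorescence ratio rise of at least 3 SD of vehicle wells above their mean, in both replicate wells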;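 also: 0% = vehicle mean plus 3 SD and 100% = vehicle minus unstimulated blank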
KCNQ2 pot conf – confirmation of rat KCNQ2 potassium channel potentiators. shares compounds with KCNQ2 enhance. CHO-KCNQ2 cells, FluxOR thallium flux fluorescence. potentiation, less the hit threshold, % at 10 µM. hit rate 68% among 1,200;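 active = fluorescence ratio rising 3 SD or more over the vehicle control mean in both replicates, plus primary screen hit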;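 also: peak minus minimum thallium fluorescence divided by baseline after K/Tl stimulus; 0% = vehicle mean plus 3 SD and 100% = vehicle minus unstimulated blank difference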
Kir2-1 sel – selectivity of KCNQ2 potentiators: effect on mouse Kir2.1; shares compounds with KCNQ2 enhance; HEK293 Kir2.1, FluxOR thallium flux fluorescence; activity over 3SD threshold, % at 10 µM; hit rate 2% among 1,200; AID 2345;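 active = fluorescence ratio rise of at least 3 SD above the vehicle-control mean, seen in both replicates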;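 also: 0% = vehicle mean plus 3 SD and 100% = vehicle minus no-stimulus blank window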
KCNQ2 W236L pot – rat KCNQ2 W236L mutant potentiation by KCNQ2 potentiators; AID 2558; current increase over 3SD of negative controls (%), active compounds read high, % at 25 µM; CHO KCNQ2-W236L, automated patch clamp current; shares compounds with KCNQ2 enhance; hit rate 10% among 940;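 active = current increase at least 3 SD of the untreated controls above them in both duplicate recordings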
The depositor's hits bear a star; i = inactive; · = not tested or not shown. This is a sample that favours compounds with a hit; in the whole collection about 1.6% have one here.

SMILES	KCNQ2 inh	KCNQ2 enhance	Kir21 conf inh	HEK293 Tl flux	others
Cc1ccc(-c2csc(N3C(=N)SCC3=O)n2)cc1	i	0.11	·	·
COc1cc(OC)c(NC(=O)N2CCOCC2)cc1Cl	i	·	·	·
CSc1ccc(CCNC(=O)C2CCCN(c3ncnc4c3nc3n4CCCCC3)C2)cc1 (configuration not stated)	i	·	·	·
COC(=O)C1=C(C)N(Cc2ccccc2)C(=NCCc2cccnc2)N[C@H]1c1ccccc1	i	2.6	i	i
CCn1c(CNc2ccc(Cl)cc2)nnc1SCc1ccccc1	i	·	63%*	i
CCOc1ccc(C(=O)NC(C(=O)NCc2ccccc2OC)C(C)C)cc1 (configuration not stated)	i	·	·	·
COc1cc(NC(=O)c2ccccc2)cc(OC)c1	i	17*	i	i	CHO-K1 ctr=-16;KCNQ1 sel pot=-12;KCNQ2 pot conf=30*;Kir2-1 sel=-34;KCNQ2 W236L pot=i
O=C(COc1ccccc1)NCc1ccc(-n2cccc2)cc1	i	·	·	·
N#CC1=C(SCc2ccccc2)NC(=O)CC1c1ccco1 (configuration not stated)	i	·	41%*	i
COCCN(CCOC)S(=O)(=O)c1ccc(C(=O)Nc2ccc(S(=O)(=O)Nc3nccc(C)n3)cc2)cc1	i	0.74	·	·
Cc1c(NC(=O)COC(=O)c2ccc(Br)o2)c(=O)n(-c2ccccc2)n1C	i	·	i	i
CCc1ccc(C(=O)Nn2c(C)nc3ccccc3c2=O)cc1	i	1.4	·	·
O=C1CSC(c2cccs2)N1c1ccccc1 (configuration not stated)	i	0.72	·	·
CC(=O)OC1c2ccccc2C(=O)N1c1ccccc1C (configuration not stated)	i	0.27	·	·
CC(CCc1ccccc1)NC(=O)CN1CCN(c2ccccc2)CC1 (configuration not stated)	i	·	·	·
Cc1cc(Nc2ccc([N+](=O)[O-])cc2)nc2ccccc12	i	1.2	·	·
Cc1cccc(OCCN2C(=O)C(=O)c3cc(C)ccc32)c1	i	·	·	·
Oc1c(Br)cc(Br)cc1C=Nc1ccc2c(c1)OCCO2	i	2.9	·	·
COC(=O)c1c(NC(=O)CCNCc2ccco2)sc2c1CCC2	i	0.39	18%*	i
COc1cccc(OC)c1C(=O)Nc1ccc(N2CCCC2)cc1	i	0.05	i	i
Nc1nc(SCC(=O)Nc2ccccc2Sc2ccc(Cl)cc2)n[nH]1	i	6.2*	i	i	CHO-K1 ctr=23*;KCNQ1 sel pot=-18;KCNQ2 pot conf=9.1*;Kir2-1 sel=-53;KCNQ2 W236L pot=i
O=C1NC(=O)/C(=C\c2ccc(OCc3ccccc3)cc2)S1	i	8*	i	i	CHO-K1 ctr=-9;KCNQ1 sel pot=-32;KCNQ2 pot conf=-13;Kir2-1 sel=-36
CCN(CC)S(=O)(=O)c1cccc(C(=O)OCC(=O)Nc2ccccc2OC(F)F)c1	i	0.51	·	·
CC(C)Oc1ccc(CNC(=O)CCC(=O)N2CC(C)Sc3ccccc32)cc1 (configuration not stated)	i	·	·	·
COc1ccc2ccccc2c1CNC(C)c1ccccc1 (configuration not stated)	i	1.4	·	·
SMILES	KCNQ2 inh	KCNQ2 enhance	Kir21 conf inh	HEK293 Tl flux	others
COCCCn1c(=S)[nH]c2sc3c(c2c1=O)CCCS3	i	7.2*	i	285%*	CHO-K1 ctr=-31;KCNQ1 sel pot=47*;KCNQ2 pot conf=24*;Kir2-1 sel=-28;KCNQ2 W236L pot=i
CC1=NN(C(=O)c2csc(C)c2C)C(O)(C(F)(F)F)C1 (configuration not stated)	i	1.9	·	·
CCOc1c(Br)cc(CNc2ccc(N3CCOCC3)cc2)cc1OC	i	·	·	·
COc1ccc(-c2nc3ccccc3o2)cc1NC(=O)CSc1ccc(Cl)cc1	i	1.4	·	·
CC(Sc1nccn1C)C(=O)Nc1ccc(C(N)=O)cc1 (configuration not stated)	i	0.03	·	·
O=C1ON=C(c2ccc(Cl)cc2)/C1=C/c1ccc(O)cc1	-7.4*	-7.4	58%*	i
CCOc1ccc(/C=C/[N+](=O)[O-])c2ccccc12	i	·	i	i
Cc1ccc(C2Cc3cc(O)c(O)cc3CN2)cc1 (configuration not stated)	i	·	28%*	62%*
OC(CNCc1ccccc1)(c1ccc(F)cc1)c1ccc(F)cc1	i	·	38%*	i
O=C1C2C3C=CC(C3)C2C(=O)N1c1ccc2ccccc2n1 (configuration not stated)	i	·	·	·
N#CCSc1nc2c(c(=O)n1Cc1ccco1)C1(CCCC1)Cc1ccccc1-2	i	·	·	·
Cc1cc(C(F)(F)F)nc(SCC(=O)Nc2c(C)n(C)n(-c3ccccc3)c2=O)n1	i	·	·	·
CC(Oc1cc(F)ccc1[N+](=O)[O-])C(=O)Nc1ccc(S(=O)(=O)N2CCCC2)cc1 (configuration not stated)	i	0.46	·	·
Cc1ccc(NC(=O)NCCSc2ccc(C)cc2)cc1	i	5.5*	i	i	CHO-K1 ctr=-4;KCNQ1 sel pot=48*;KCNQ2 pot conf=-4;Kir2-1 sel=-26
CCSC1=C(C#N)C(c2cccs2)C(C(=O)OC)=C(C)N1 (configuration not stated)	i	1.4	·	·
O=C(Oc1ccc(Br)cc1)c1cccc(S(=O)(=O)N2CCOCC2)c1	i	·	·	·
CCC(=NCc1ccco1)c1c(C(F)(F)F)[nH]n(-c2nc3ccccc3s2)c1=O	i	7.8*	i	i	CHO-K1 ctr=-7;KCNQ1 sel pot=-12;KCNQ2 pot conf=-19;Kir2-1 sel=-38
O=C(Nc1cccc(S(=O)(=O)Nc2ccc(Cl)cc2)c1)c1ccc(Cl)nc1	i	1.3	·	·
COc1ccc(C[C@H]2CN3C(=NC[C@H]3Cc3ccccc3)N2CCNC(=O)CCC2CCCCC2)cc1	i	·	47%*	i
CCc1cccc2c(C(=O)COC(=O)c3ccc(O)cc3)c[nH]c12	i	·	·	·
N#Cc1cccc(C(c2nnnn2CCc2ccccc2)N2CCN(C3CCCCC3)CC2)c1 (configuration not stated)	i	0.05	·	·
N#Cc1nc(Cc2cccc3ccccc23)oc1NCCCN1CCOCC1	i	·	52%*	i
Cc1ccc(C2CC(=O)NC(SCc3ccccc3)=C2C#N)o1 (configuration not stated)	i	·	44%*	i
Cc1ncoc1C(=O)N1CCCC(C(=O)c2ccc(C(F)(F)F)cc2)C1 (configuration not stated)	i	·	·	·
Cc1ccc(-n2nc3c(=O)n(C(C)C(=O)NCCCc4ccccc4)nc(C)c3c2C)cc1 (configuration not stated)	i	·	·	·
COc1nc(OC)nc(Oc2ccc(Cl)cc2[N+](=O)[O-])n1	i	·	·	·
COc1ccc(CCNC(=O)CSc2nc(-c3ccco3)cc(C(F)(F)F)n2)cc1OC	i	0.16	·	·
